Screening results as filed in PubChem.
Most compounds without a hit are left out; they make up all but 3.6% or so of the library.
KAT2A inh – inhibitors of human GCN5L2 histone acetyltransferase. AID 504327. Q92830. Potency, µM (titrated, usually from 58.9 µM), without a hit: at the top dose activity change, negative = inhibition, hits mostly inhibitors. GCN5L2 HAT assay, ThioGlo1 CoA-SH fluorescence. 390,000 compounds, 0.21% hits; further: potency means the concentration at half of the fitted maximal effect; on the % scale 0 is the no-effect control and ±100 the full control effect
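Titration-based screen in which CoA formation is detected via maleimide probe ThioGlo1 (50uM) turning fluorescent on thiol reaction; substrates H3(1-25) 75uM and acetyl-CoA 70uM, GCN5L2 20nM, 20 min incubation at room temperature.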
Rango-impB inh – Rango-importin beta binding inhibition. Q14974. Rango CFP/YFP FRET sensor + importin beta, 45 min. Potency, µM (doses to about 92.2 µM), for inactives: at the highest dose inhibition of complex formation. 340,000 compounds, 0.031% hits; calls by dose curve;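 further: potency means the concentration at half of the fitted maximal effect; 0% = DMSO wells and 100% = buffer wells lacking importin beta; nearly all actives have a fitted effect of over 15% in size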
Target sequence (Q14974 whole entry, looked up): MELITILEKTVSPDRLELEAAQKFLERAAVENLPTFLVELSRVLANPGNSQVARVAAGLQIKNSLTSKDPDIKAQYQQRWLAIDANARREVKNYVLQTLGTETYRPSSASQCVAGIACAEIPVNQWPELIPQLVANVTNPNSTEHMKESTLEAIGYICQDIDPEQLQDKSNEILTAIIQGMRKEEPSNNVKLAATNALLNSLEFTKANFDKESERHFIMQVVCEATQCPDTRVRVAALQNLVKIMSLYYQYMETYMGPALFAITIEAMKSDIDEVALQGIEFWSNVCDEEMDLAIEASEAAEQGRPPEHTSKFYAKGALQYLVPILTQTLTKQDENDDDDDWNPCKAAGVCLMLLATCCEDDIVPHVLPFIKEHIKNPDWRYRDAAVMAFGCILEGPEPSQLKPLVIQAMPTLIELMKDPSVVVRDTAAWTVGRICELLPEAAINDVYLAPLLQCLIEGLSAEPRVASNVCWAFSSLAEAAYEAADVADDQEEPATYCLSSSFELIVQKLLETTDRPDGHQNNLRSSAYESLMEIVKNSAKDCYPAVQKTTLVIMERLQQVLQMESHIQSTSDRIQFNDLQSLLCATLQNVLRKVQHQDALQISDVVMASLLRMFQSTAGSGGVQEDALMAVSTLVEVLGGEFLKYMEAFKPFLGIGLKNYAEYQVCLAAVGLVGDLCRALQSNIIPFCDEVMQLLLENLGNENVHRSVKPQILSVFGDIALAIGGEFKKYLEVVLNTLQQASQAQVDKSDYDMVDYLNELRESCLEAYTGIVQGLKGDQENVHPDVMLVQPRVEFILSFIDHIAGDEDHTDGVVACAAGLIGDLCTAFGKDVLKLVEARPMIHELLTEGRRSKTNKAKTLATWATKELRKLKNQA
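Inhibition scored from the CFP 486 nm/YFP 530 nm FRET ratio 45 min after adding 0.125 microM importin beta to 50 nM Rango biosensor preincubated 5 min with compound (room temperature, PBS with DTT, Tween-20, BSA). No-importin wells as positive control.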
PI5P4Ka inh – blocks human PI5P4K alpha kinase activity; 330,000 compounds, 1.2% hits; max response, %; PI5P4Kalpha enzyme, ADP-Glo luminescence, 60 min; stronger effect = lower value; P48426; active means max response of -50% or lower; inconclusive means between -30% and -50%; inactive means -30% or higher; further: value at the top dose of about 77 µM; on the % scale 0 is the no-effect control and ±100 the full control effect
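PI5P4Kalpha ADP-Glo assay; 5 microM ATP final; 60 min RT reaction; HEPES pH 7.4/EGTA/CHAPS, 5% DMSO; controls lacking substrate or enzyme; luminescent end-point.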
Rango dissoc inh – prevents RanGTP from dissociating the Rango-importin beta complex | Potency, µM (series often up to 46.1 µM), for inactives: at the top dose activity change, negative = inhibition | 340,000 compounds, 0.071% hits | Biochemical FRET Rango-importin beta, RanGTP-induced dissociation; calls by dose curve; further: potency means the concentration at half of the fitted maximal effect; % of control where 0% means no effect; nearly all actives have a fitted effect of over 45% in size
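Rango FRET biosensor (snurportin-1 IBB flanked by N-terminal EYFP and C-terminal CFP10) at 0.1 uM, with 0.25 uM importin beta in PBS, 1mM DTT, 0.02% Tween-20, 0.1% BSA. 0.6 uM Ran, 2mM GTP and 0.2 uM RCC1 were then added for 45 min at room temperature. Inhibition read as loss of FRET rise.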
VDR inh – vitamin D3 receptor (human) inhibition. 400,000 compounds, 0.93% hits. VDR-SRC2-3 peptide fluorescence polarization, 2 h. Potency, µM, without a hit: max response, negative = inhibition, hits mostly inhibitors. P11473; further: potency means the concentration at half of the fitted maximal effect; on the % scale 0 is the no-effect control and ±100 the full control effect
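Two reagent solutions held at 4 deg C in the dark were dispensed, compounds pinned at 23 nl, and the mixture incubated 2 h at room temperature. Read-out: fluorescence polarization of VDR–SRC2-3 peptide binding.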
PLK1 PBD inh – blocks phosphopeptide binding to human PLK1 polo-box domain; 360,000 compounds, 2.8% hits; P53350; Plk1 PBD binding of FITC phosphopeptide, fluorescence polarization; Potency, µM, inactives show max response, negative = inhibition, actives largely listed as inhibitors; AID 720504; further: potency means the concentration at half of the fitted maximal effect; series mostly up to about 57 µM; on the % scale 0 is the no-effect control and ±100 the full control effect; nearly all actives have a fitted effect of over 65% in size
* = called active by the depositor; ? = inconclusive; / = not tested or not shown; ! = not active in a repeat. Unless noted, the call rests on the fitted dose curve; in most records, active means well fitted curve in the direction sought with a large enough effect; inconclusive means small, poorly fitted or top-dose-only effect, or another doubt; inactive means no such curve, though single readings can be large; an effect the other way counts as inactive or inconclusive.

SMILES	KAT2A inh	Rango-impB inh	PI5P4Ka inh	Rango dissoc inh	VDR inh	PLK1 PBD inh
NS(=O)(=O)c1ccc(NC(=S)NC2CCCCCC2)cc1	-3%	-5%	4	1%	-12%	19µM*
O=C(/C=C/c1ccc(O)cc1)OC[C@H]1O[C@@H](Oc2c(-c3ccc(O)cc3)oc3cc(O)cc(O)c3c2=O)[C@H](O)[C@@H](O)[C@@H]1O	0%	/	/	/	-3%	/
Cc1ccc(NC(=O)CSc2nnc(-c3ccco3)c(-c3ccco3)n2)cc1	?	?	-75*	1%	?	27µM*
COc1ccc(-n2cccc2/C=C/[N+](=O)[O-])cc1	-11%	-4%	?	0%	?	27µM*
NN=C1c2ccccc2C(=O)C1C(=O)C(c1ccccc1)c1ccccc1 (stereo unspecified)	/	?	-51*	0%	7%	15%
Cc1noc(NS(=O)(=O)c2ccc(NC(=O)CSc3nc4ccccc4s3)cc2)c1C	?	6%	/	-5%	?	17µM*
O=C(Nc1ncc2c(n1)-c1ccccc1CC2)C1CC1	-2%	-2%	6	-5%	-5%	-27%
Cc1ccc(Nc2cc(C)c(O)c(C)c2)cc1	1%	-1%	-4	2%	25µM*	27µM*
C=C1C(=O)O[C@@H]2[C@H]3O[C@]3(C)CCC=C(C)CC[C@@H]12	-4%	/	/	/	35µM*!	/
CCOc1ccc(N(CC)C(=O)c2nn(-c3ccc(OC)cc3)c(=O)c3c2c2ccccc2n3C)cc1	-9%	5%	1	27%	-7%	27µM*
CC(=O)Nc1ccn(C2OC(C(COC(C)=O)NC(=O)C(C)NC(=O)OC(C)(C)C)C(OC(C)=O)C2OC(C)=O)c(=O)n1 (stereo unspecified)	/	/	/	/	-5%	/
O=CNc1cc(-c2ccoc2)cn2c(-c3ccc(F)cc3)cnc12	/	/	-60*	/	/	?
CSCCC1C(C#N)=C(N)Oc2n[nH]c(-c3cccs3)c21 (stereo unspecified)	-5%	2%	-65*	-23%	-5%	-27%
O=C1NC2CCCCC2C(=O)N1OS(=O)(=O)c1ccccc1 (stereo unspecified)	/	4%	-20	-7%	16µM*	0.75µM*
Fc1ccccc1/C=N/n1c(COc2ccccc2)n[nH]c1=S	0%	0%	5	2%	-6%	24µM*
CCNc1ccc(Br)cc(C(=O)/C=C/c2ccc3c(c2)OCO3)c1=O	-4%	?	?	?	89µM*	?
Cc1cc([N+](=O)[O-])nn1CCCC(=O)Nc1sc2c(c1C(N)=O)CCCC2	-10%	-1%	?	10%	32µM*	4.7µM*
Cc1ccc(-c2cn(-c3ccccc3)c(=S)[nH]2)cc1C	-21%	3%	-5	0%	-14%	30µM*
COc1cc(NC(=O)c2cc(C3CC3)nc3c2c(C)nn3-c2ccc(C)cc2)cc(OC)c1	?	/	/	/	4%	/
COc1ccc(/C=C/C(=O)N2CCNC(=O)C2)c(OC)c1	-7%	2%	-3	3%	-9%	-10%
CN(C)CC1CCCCC1OC(=O)c1ccc(Cl)cc1 (stereo unspecified)	0%	2%	8	5%	-8%	-8%
COc1cccc(Nc2ncc3nc(CCc4ccccc4)c(=O)n(CCC#N)c3n2)c1	?	/	/	/	2%	/
O=C(Nc1c(C(=O)N2CCN(c3ccccc3)CC2)oc2ccccc12)c1ccc(Br)o1	-7%	/	/	/	18%	/
Cc1nc2c(-c3ccc(F)cc3)c(C)nn2c(C)c1CCC(=O)NCc1cccc(Cl)c1	-6%	/	/	/	-12%	/
COc1ccc(-c2nc(C)c(CCNC(=O)c3ccccc3Br)s2)cc1OC	-13%	/	/	/	-2%	/
C[C@H](NC(=O)Cc1ccccc1)C(=O)N1CCC2(CC1)NCCc1[nH]cnc12	0%	0%	2	2%	-12%	27µM*
